# Only a selection was taken, and hits are over-represented in it overall.
# miR122 inh = miR-122 suppressors via Renilla sensor increase, primary screen, cell-based, Huh7 psiCHECK-miR122, Renilla luciferase, single point | 48 h | AID 623901, 2012 | activation, % at 12.5 µM | actives 0.14% (n = 340,000);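 active = mean activation of 30% or more, with every replicate also reaching 30%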;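 note: 0% = median of neutral control wells and 100% = median of positive control wells; higher luciferase signal means stronger suppression of miR-122 activity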
# An asterisk follows results filed as active.
SMILES,miR122 inh
COc1ccccc1NS(=O)(=O)c1cc(NC(=O)Nc2ccccc2)ccc1N1CCCCC1,-289.0
C[C@H]1CN([C@@H](C)CO)S(=O)(=O)c2ccc(-c3ccc(F)cc3)cc2O[C@@H]1CN(C)C(=O)C1CCOCC1,-18.6
CO[C@H]1CN(C)C(=O)c2cc(NC(=O)Nc3ccccc3)ccc2OC[C@@H](C)NC[C@@H]1C,0.1
C[C@H](CO)N1C[C@H](C)[C@@H](CN(C)Cc2cncnc2)Oc2ncc(-c3cccc(F)c3)cc2C1=O,4.0
CCc1cccc(NS(=O)(=O)c2ccc3c(c2)N(C)CCO3)c1,-172.4
CC(C)CC#Cc1ccc2c(c1)O[C@H](CN(C)C(=O)c1cnccn1)[C@H](C)CN([C@@H](C)CO)S2(=O)=O,36.1*
COCC(=O)Nc1ccc2c(c1)OC[C@@H](C)NC[C@H](C)[C@@H](OC)CN(C)C2=O,1.4
CCC(=O)N(C)C[C@H]1Oc2cc(C#Cc3ccccc3)ccc2S(=O)(=O)N([C@H](C)CO)C[C@H]1C,55.7*
CCCNC(=O)N(C)C[C@@H]1Oc2cc(C#CCOC)ccc2S(=O)(=O)N([C@H](C)CO)C[C@H]1C,-21.6
Cc1ccc(S(=O)(=O)Nc2ccc3c(c2)C(=O)N([C@@H](C)CO)C[C@@H](C)[C@@H](CN(C)C(=O)Nc2ccc(F)cc2)O3)cc1,-13.3
C[C@H](CO)N1C[C@H](C)[C@H](CN(C)Cc2ccc(F)cc2)Oc2ncc(-c3cncnc3)cc2C1=O,4.9
CCc1ccc(NC(=O)C(CC)Sc2nc3cc4c(cc3c(=O)n2Cc2ccco2)OCO4)cc1 (stereo not drawn),-138.5
CN1c2ccc(-c3cccc(F)c3)cc2[C@H]2[C@H](CCN2C(=O)c2ccccc2F)[C@H]1CO,-106.7
CCCN1C[C@H](C)[C@H](OC)CN(C)C(=O)c2ccc(NS(C)(=O)=O)cc2OC[C@H]1C,-3.4
C[C@H](CO)N1C[C@H](C)[C@@H](CN(C)Cc2ccccc2F)Oc2ncc(-c3ccccc3F)cc2C1=O,-3.7
CN1C(=O)c2cc(NC(=O)c3cccc(F)c3)ccc2OC[C@@H]2O[C@@H](CC(=O)O)CC[C@@H]21,86.7*
COc1cccc(C#Cc2ccc3c(c2)O[C@H](CN(C)C(=O)CN2CCOCC2)[C@H](C)CN([C@@H](C)CO)S3(=O)=O)c1,-28.5
CC(C)(C)c1cc(C(=O)NNc2cccc(Cl)c2)n(Cc2ccccc2)n1,-126.3
O=C(NC(Nc1ncc(S(=O)(=O)c2ccc([N+](=O)[O-])cc2)s1)(C(F)(F)F)C(F)(F)F)c1ccc(Cl)cc1,43.7*
CCCN(C)C[C@H]1Oc2cc(C#Cc3ccccc3F)ccc2S(=O)(=O)N([C@H](C)CO)C[C@H]1C,-19.8
C[C@H]1CN([C@@H](C)CO)S(=O)(=O)c2ccc(Br)cc2O[C@@H]1CN(C)C(=O)Nc1ccc2c(c1)OCO2,-1.3
O=C(C1CCC1)N1CCc2cc(S(=O)(=O)NCc3ccco3)ccc21,-176.7
C[C@@H]1CN([C@H](C)CO)C(=O)c2cc(Br)cnc2O[C@@H]1CN(C)Cc1ccc2c(c1)OCO2,-4.4
CCCC(=O)Nc1ccc2c(c1)C(=O)N(C)C[C@@H](OC)[C@H](C)CN[C@@H](C)CO2,-1.0
C[C@H]1CN([C@@H](C)CO)C(=O)c2cc(C3=CCCCC3)cnc2O[C@H]1CN(C)C(=O)Cc1ccccc1,-6.6
SMILES,miR122 inh
C/C=C/c1ccc2c(c1)O[C@H](CN(C)C(=O)Cc1ccccn1)[C@H](C)CN([C@@H](C)CO)S2(=O)=O,-7.5
C[C@H](CO)N1C[C@H](C)[C@H](CN(C)C(=O)c2cccnc2)Oc2ncc(-c3ccc(F)cc3)cc2C1=O,6.0
FC(F)(F)c1cc(CCN2CCNC[C@@H]2CC2CCCCC2)cc(C(F)(F)F)c1,37.7*
C[C@H](CO)N1C[C@H](C)[C@H](CN(C)S(=O)(=O)c2ccccc2F)Oc2cc(C#Cc3ccccc3)ccc2S1(=O)=O,-10.9
C[C@@H]1CN([C@H](C)CO)S(=O)(=O)c2ccc(C3=CCCC3)cc2O[C@@H]1CN(C)C(=O)Cc1ccncc1,33.0*
CCC(=O)Nc1ccc2c(c1)OC[C@@H](C)N(Cc1ccccc1F)C[C@@H](C)[C@H](OC)CN(C)C2=O,6.1
Cc1ncc([N+](=O)[O-])n1CC(=O)Nc1ccc2c(c1)OCO2,-116.7
Cc1ccc(NS(=O)(=O)c2cc(C(=O)NCCSc3ccc(C)cc3)ccc2C)cc1,-114.8
CN1C(=O)c2cc(NC(=O)Cc3cccs3)ccc2OC[C@@H]2O[C@H](CC(=O)NCc3ccc(-c4ccccc4)cc3)CC[C@@H]21,-188.3
C[C@@H]1CN([C@H](C)CO)S(=O)(=O)c2ccc(C3=CCCC3)cc2O[C@@H]1CN(C)C(=O)C1CCOCC1,33.8*
CCCNC(=O)Nc1ccc2c(c1)C(=O)N(C)[C@H]1CC[C@@H](CC(=O)NCC3CCCCC3)O[C@@H]1CO2,41.7*
C[C@H]1CN([C@@H](C)CO)C(=O)c2cc(-c3cccc(F)c3)cnc2O[C@@H]1CN(C)C(=O)c1cccc(F)c1,2.6
C[C@@H]1CN([C@H](C)CO)C(=O)c2cc(C#Cc3ccccn3)cnc2O[C@H]1CN(C)Cc1cncnc1,-0.2
C[C@H](CO)N1C[C@H](C)[C@H](CN(C)C(=O)c2ccccn2)Oc2cc(C#CCC3CCCC3)ccc2S1(=O)=O,-0.5
C/C=C/c1ccc2c(c1)O[C@H](CN(C)S(C)(=O)=O)[C@@H](C)CN([C@H](C)CO)S2(=O)=O,1.5
CCC(=O)N(C)C[C@H]1Oc2ncc(C#Cc3ccccc3OC)cc2C(=O)N([C@H](C)CO)C[C@@H]1C,5.1
CCOC(=O)c1cc(S(=O)(=O)Nc2cccc(OC)c2)cn1C,-132.0
Cc1noc(C)c1NC(=O)N(C)C[C@@H]1Oc2ncc(C#CC3CCCCC3)cc2C(=O)N([C@@H](C)CO)C[C@H]1C,1.7
CCCC#Cc1ccc2c(c1)O[C@H](CN(C)C(=O)CC)[C@H](C)CN([C@H](C)CO)S2(=O)=O,1.0
CCCNC(=O)C[C@H]1CC[C@H]2[C@H](COc3ccc(NC(=O)c4ccc5c(c4)OCO5)cc3C(=O)N2C)O1,-121.7
C[C@H](CO)N1C[C@H](C)[C@@H](CN(C)S(C)(=O)=O)Oc2ncc(C#Cc3cccnc3)cc2C1=O,-1.5
CCCCN1C=C(C(=O)OC)C(c2ccccc2C(F)(F)F)C(C(=O)OC)=C1,31.1*
COC(=O)c1sc(N)c(C(=O)OC)c1CSc1nnc(-c2ccccc2Cl)n1C,-103.7
C[C@@H]1CN([C@@H](C)CO)C(=O)c2cc(-c3ccc(F)cc3)cnc2O[C@@H]1CN(C)C(=O)c1ccccn1,8.5
CCCNC(=O)N(C)C[C@H]1Oc2ncc(/C=C/c3ccccc3)cc2C(=O)N([C@H](C)CO)C[C@@H]1C,-7.6
SMILES,miR122 inh
C[C@@H]1CN([C@@H](C)CO)C(=O)c2cc(-c3ccncc3)cnc2O[C@@H]1CN(C)C(=O)C1CCOCC1,4.3
CC(C)CC#Cc1cnc2c(c1)C(=O)N([C@@H](C)CO)C[C@@H](C)[C@@H](CN(C)CC1CCOCC1)O2,-0.8
C[C@H](CO)N1C[C@H](C)[C@@H](CN(C)Cc2ccccc2C(=O)O)Oc2ncc(C3=CCCCC3)cc2C1=O,-20.3
C[C@@H]1CN([C@H](C)CO)S(=O)(=O)c2ccc(-c3ccc(C(=O)N(C)C)cc3)cc2O[C@H]1CN(C)C(=O)C1CCOCC1,-15.1
CCCN(C)C[C@H]1Oc2ncc(-c3ccccc3OC)cc2C(=O)N([C@@H](C)CO)C[C@H]1C,-4.2
C[C@H](CO)N1C[C@H](C)[C@@H](CN(C)C(=O)CC2CC2)Oc2cc(C3=CCCCC3)ccc2S1(=O)=O,-30.6
